Assay results as given in PubChem BioAssay.
“And” between values parts separate entries of the source, which are not always exact repeats. Equal values may be shown once. The source made the active and inactive calls.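 The calls were made as follows, unless noted: active = inhibition at or above 50% relative to wild type and mutant plate controls; inactive = inhibition below 50%.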

Tests used:
[1] = inhibitors of TNFa-induced NFkB p65 translocation, primary screen, imaging, HUVEC, MLSMR starter and 10KST1 sets (AID 438;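 active = inhibition above 20% together with a positive visual image hit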;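 also: compound added about 3h40 before a 20 min TNFalpha stimulation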;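 as to inhibition: signal is the nuclear over cytoplasmic p65 intensity ratio per well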); conditions: HUVEC TNFa-induced p65 nuclear translocation; cell count: measured here: nuclei count (cytotoxicity indicator), at 2.08 µM; inhibition: at 2 µM, stronger effect = higher value, 0% TNFa-plus-vehicle, 100% no-TNFa wells
[2] = inhibitors of mutant huntingtin aggregation, primary screen, imaging, exon1htt(103Q)mCFP cells, high-content imaging (AID 483;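 active = visual image review flags a hit and inhibition of aggregation exceeds 20%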;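 also: compound exposure lasted 3 days before fixation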;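 as to nuclei count: percent of the per-plate median nuclei count of sample wells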); conditions: exon1htt(103Q)mCFP cell line, aggregate imaging, at 2 µM; inhibition of aggregation: stronger effect = higher value; nuclei count: measured here: cell count, toxicity
[3] = inhibitors of E-selectin induction by TNFa, primary screen, imaging, HUVEC, immunofluorescence, MLSMR starter and 10KST1 sets (AID 487;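 active = visually confirmed hit in the image check and inhibition above 20%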;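 as to inhibition: signal is fraction of cell area covered by stained E-selectin grains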;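 as to nuclei count: 100% = median nuclei count of all wells on the same plate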); conditions: HUVEC TNFalpha-induced E-selectin immunofluorescence imaging, at 2 µM; inhibition: stronger effect = higher value; nuclei count: measured here: cell number, toxicity
[4] = DUSP6 inhibitors restoring Erk phosphorylation by chemical complementation, primary imaging in DUSP6-transfected HeLa (AID 609;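 active = compounds giving at least 50% inhibition in the cell-based MKP-3 phosphatase rescue imaging test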;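 as to inhibition: phospho-Erk level distribution per well compared with pooled transfected vehicle control wells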); conditions: HeLa MKP-3 transfected, phospho-Erk imaging KS statistic, at 10 µM, cells stimulated with TPA for 15 min
[5] = target: Dual specificity protein phosphatase 6 (Homo sapiens) (UniProt Q16828); experiment: as above; conditions: HeLa MKP-3 transfected, phospho-Erk imaging KS statistic; at 10 µM; stronger effect = higher value; cells stimulated with TPA for 15 min
Chain of Dual specificity protein phosphatase 6 (Homo sapiens) (Q16828 whole entry, looked up): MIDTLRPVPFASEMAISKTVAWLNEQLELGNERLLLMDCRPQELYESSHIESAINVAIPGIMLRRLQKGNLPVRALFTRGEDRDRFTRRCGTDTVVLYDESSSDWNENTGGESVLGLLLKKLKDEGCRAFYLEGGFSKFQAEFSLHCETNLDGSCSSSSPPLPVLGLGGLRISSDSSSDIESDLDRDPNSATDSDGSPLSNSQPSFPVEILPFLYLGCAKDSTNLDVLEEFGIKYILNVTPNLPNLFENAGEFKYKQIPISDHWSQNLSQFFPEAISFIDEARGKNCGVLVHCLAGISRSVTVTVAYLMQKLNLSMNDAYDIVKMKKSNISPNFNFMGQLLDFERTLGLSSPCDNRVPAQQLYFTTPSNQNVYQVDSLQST

[6] = target: Voltage-gated potassium channel subunit beta-2 (Rattus norvegicus) (UniProt P62483); experiment: KvBeta enzyme negative modulators, primary screen, biochemical, NADPH fluorescence (AID 622;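 active = fluorescence slope higher than the sample average by over 3 SD, cut at about -0.22 in these data, passing the limit was not always enough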;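 also: slope of raw intensity against log time taken from 70 to 1610 s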); conditions: recombinant KvBeta, 4-cyanobenzaldehyde reduction, at 10 µM, stronger effect = higher value
Chain of Voltage-gated potassium channel subunit beta-2 (Rattus norvegicus) (P62483 whole entry, looked up): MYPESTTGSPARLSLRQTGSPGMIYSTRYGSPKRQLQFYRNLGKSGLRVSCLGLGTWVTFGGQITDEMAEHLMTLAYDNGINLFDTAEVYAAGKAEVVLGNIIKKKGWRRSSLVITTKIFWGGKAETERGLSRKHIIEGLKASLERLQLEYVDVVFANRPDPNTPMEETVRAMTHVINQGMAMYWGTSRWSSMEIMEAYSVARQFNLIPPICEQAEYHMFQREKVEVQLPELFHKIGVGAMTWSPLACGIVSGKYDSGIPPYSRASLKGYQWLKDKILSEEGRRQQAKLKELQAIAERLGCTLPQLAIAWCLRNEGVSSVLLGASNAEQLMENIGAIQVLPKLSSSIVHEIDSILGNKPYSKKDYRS

[7] = target: Voltage-gated potassium channel subunit beta-2 (Rattus norvegicus) (UniProt P62483); experiment: KvBeta positive modulators, primary screen, biochemical, NADPH fluorescence (AID 623;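 active = NADPH fluorescence slope more negative than the mean of all samples by about 3 SD, 99.7% confidence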;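 also: fluorescence intensity change per second fitted from 20 to 320 s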); conditions: Recombinant KvBeta, NADPH fluorescence decrease slope, 10 min; at 10 µM; stronger effect = lower value
[8] = target: Muscarinic acetylcholine receptor M4 (Homo sapiens) (UniProt P08173); experiment: compounds altering M4/GIRK thallium flux, either direction, primary screen, M4 allosteric agonist project, cell-based, HEK293 M4/GIRK, BTC-AM (AID 625;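 active = fluorescence slope after compound addition differing from the mean of all tested samples at 99.7% confidence, mostly higher but some lower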;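 also: thallium influx through GIRK channels coupled to M4 in HEK293 cells with BTC-AM dye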); conditions: at 10 µM, actives lie on both sides
Chain of Muscarinic acetylcholine receptor M4 (Homo sapiens) (P08173 whole entry, looked up): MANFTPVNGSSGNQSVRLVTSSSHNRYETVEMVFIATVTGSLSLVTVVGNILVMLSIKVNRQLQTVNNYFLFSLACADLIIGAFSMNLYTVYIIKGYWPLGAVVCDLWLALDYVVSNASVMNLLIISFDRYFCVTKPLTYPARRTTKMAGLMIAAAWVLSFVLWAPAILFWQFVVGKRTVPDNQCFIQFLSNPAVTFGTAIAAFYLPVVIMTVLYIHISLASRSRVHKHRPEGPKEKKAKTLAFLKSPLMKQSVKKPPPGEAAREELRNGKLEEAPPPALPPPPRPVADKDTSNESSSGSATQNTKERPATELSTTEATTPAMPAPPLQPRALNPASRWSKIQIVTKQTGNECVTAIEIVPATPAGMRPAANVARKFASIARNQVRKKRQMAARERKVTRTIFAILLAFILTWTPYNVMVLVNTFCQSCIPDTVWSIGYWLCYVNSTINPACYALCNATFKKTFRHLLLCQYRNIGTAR

[9] = inhibitors of larval lipid processing in zebrafish, primary screen, whole organism, PED6 fluorescence, gall bladder and intestine (AID 686;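 active = a full or partial loss of lipid-probe fluorescence in the fish gall bladder, intestine or both, judged by eye; inactive = no fluorescence loss, or compound toxic to the fish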;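 also: larvae 5 to 7 days old with five fish per well; signal comes from phospholipase A2 cleavage of quenched PED6 carried via bile; overnight exposure to compound and PED6 before scoring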); conditions: Zebrafish larvae PED6 lipid processing, fluorescence scoring; screened at 20 µM (by protocol)
[10] = inhibitors of Chlamydomonas gravitaxis, primary screen, whole organism, Chlamydomonas reinhardtii, WT vs cilia-less mutant, absorbance, 96-well (AID 463189); conditions: OD600 absorbance, 2 days, at 10 µM, stronger effect = higher value;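 also: 0% = wild type cc124 cells in DMSO and 100% = ciliumless bld1 mutant cells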
[11] = inhibitors of Sendai virus-induced IRF3 signaling, primary screen, TLR/RLR signaling modifier project, cell-based, Sendai virus stimulus, luciferase, 10K MLSCN set (AID 602276;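 active = inhibition at or above 50% at 10 µM; inactive = inhibition below 50%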;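 also: firefly luciferase from ISG56 promoter only with Renilla not read in this screen; 0% = Sendai virus plus DMSO and 100% = medium plus DMSO without virus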); conditions: HEK293 RL24 IRF3 luciferase reporter, at 10 µM, stronger effect = higher value
[12] = inhibitors of poly I:C-induced TLR3 signaling, primary screen, cell-based, poly I:C stimulus, luciferase, 10K MLSCN set (AID 602277;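 active = inhibition of the reporter signal at or above 50%; inactive = inhibition below 50%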); conditions: HEK293-TLR3 RL24 IRF3 luciferase reporter, at 10 µM, stronger effect = higher value
[13] = measured here: cell density z-score
[14] = measured here: nuclear c-Myc green intensity z-score
[15] = measured here: nuclear pErk red intensity z-score, stronger effect = higher value

Structure (SMILES) | cell count [1] | inhibition [1] | inhibition of aggregation [2] | nuclei count [2] | inhibition [3] | nuclei count [3] | z-score [4, 13] | z-score [4, 14] | z-score [4, 15] | inhibition [5] | fluorescence slope [6] | NADPH fluorescence slope [7] | fluorescence slope [8] | outcome [9] | inhibition [10] | inhibition [11] | inhibition [12]
COC(=O)C(NC(C)=O)(Nc1ccccn1)C(F)(F)F (stereo not drawn) | 499 | -0.5% (inactive) | 12.2% (inactive) | 111% | -61.1% (inactive) | 121% | 2.44 | -0.933 | -0.0238 | 41.5% (inactive) | -0.44 (inactive) | -0.000125 (inactive) | 0.00527 (inactive) | inactive | -7.72% (inactive) | 12.5% (inactive) | 20.1% (inactive)
CC(CCc1ccccc1)NCC(O)c1ccc(O)c(C(N)=O)c1 (stereo not drawn) | 612 | -8.1% (inactive) | -15.6% (inactive) | 103% | -7.9% (inactive) | 107% | 0.375 | -0.198 | -0.807 | 13.3% (inactive) | -0.442 (inactive) | 2.9e-05 (inactive) | 0.00425 (inactive) | inactive | 10.1% (inactive) and -0.75% (inactive) | -17.5% (inactive) | 5.32% (inactive)
Cn1c(SCC(=O)N2CCOCC2)nnc1-c1cccc(NC(=O)c2ccccc2F)c1 | 576 | -2.8% (inactive) | -17.6% (inactive) | 115% | 17.5% (inactive) | 107% | -2.39 | 0.78 | -0.11 | 1.63% (inactive) | -0.578 (inactive) | -5.9e-05 (inactive) | 0.00616 (inactive) | inactive | 20.3% (inactive) | 13.9% (inactive) | 22.5% (inactive)
CCC(NC(=O)Nc1cc(OC)c(OC)c(OC)c1)(C(F)(F)F)C(F)(F)F | 545 | 3.4% (inactive) | 15.8% (inactive) | 97.5% | -82.9% (inactive) | 141% | -0.0203 | 1.89 | 0.038 | 1.9e-07% (inactive) | -0.48 (inactive) | -4e-05 (inactive) | 0.00495 (inactive) | inactive | 8.7% (inactive) | 20% (inactive) | 24.9% (inactive)
CC(O)c1n(C)c(Cl)c[n+]1C (stereo not drawn) | 674 | -10% (inactive) | -4% (inactive) | 103% | -67.2% (inactive) | 134% | -2.1 | -0.307 | 2.29 | 18.6% (inactive) | -0.454 (inactive) | -4.6e-05 (inactive) | 0.0053 (inactive) | inactive | -6.3% (inactive) | 17% (inactive) | 10.8% (inactive)
Cc1ccc(-n2ncc3c(N4CCN(c5ccccc5)CC4)ncnc32)c(C)c1 | 600 | -15.9% (inactive) | -1.5% (inactive) | 113% | -27.8% (inactive) | 154% | -0.444 | -0.19 | 1.79 | -12.6% (inactive) | -0.379 (inactive) | -5e-05 (inactive) | 0.00708 (inactive) | inactive | 2.19% (inactive) | 20.5% (inactive) | -19.9% (inactive)
COc1ccc2c(c1)C1(C)CC(C)(C)N2C(=O)N1c1ccccc1 (stereo not drawn) | 585 | -8.2% (inactive) | -18.9% (inactive) | 111% | -32.4% (inactive) | 110% | 0.165 | -1.42 | -0.582 | -3.95% (inactive) | -0.461 (inactive) | -4.8e-05 (inactive) | 0.0047 (inactive) | inactive | 4.76% (inactive) | 12% (inactive) | 23.1% (inactive)
Nn1c(SCC(=O)Nc2ccc3c(c2)OCCO3)nnc1C(F)(F)F | 598 | 0% (inactive) | -32.9% (inactive) | 105% | -26.1% (inactive) | 110% | 0.295 | -0.513 | -1.34 | 10.9% (inactive) | -0.426 (inactive) | -5.4e-05 (inactive) | 0.00501 (inactive) | inactive | 11.3% (inactive) | 12.4% (inactive) | 21.3% (inactive)
Cc1cc(O)c(C(C)C)cc1N=C1CSC(=O)N1 | 428 | -5.3% (inactive) | 10.4% (inactive) | 60.9% | -9% (inactive) | 98.6% | 0.698 | -0.53 | 0.0977 | 12.8% (inactive) | -0.483 (inactive) | -5.3e-05 (inactive) | 0.00491 (inactive) | inactive | -20% (inactive) | 13% (inactive) | 19.6% (inactive)
COC(=O)CNC(=O)c1c(C)cc(=O)oc1C | 481 | 1.6% (inactive) | 1.6% (inactive) | 110% | -34.9% (inactive) | 115% | 0.439 | -0.128 | -1.37 | 19.4% (inactive) | -0.336 (inactive) | -2.8e-05 (inactive) | 0.00527 (inactive) | inactive | 28.5% (inactive) | 5.18% (inactive) | 12% (inactive)
CCOc1c(C)cc2[nH]c(CCC(=O)O)nc2c1C | 445 | 0.7% (inactive) | 8.3% (inactive) | 97.7% | -40.3% (inactive) | 116% | 1.23 | -1.62 | -1.73 | 7.42% (inactive) | -0.491 (inactive) | -3.6e-05 (inactive) | 0.00428 (inactive) | inactive | 21.6% (inactive) | 8.15% (inactive) | 8.77% (inactive)
COCc1cc(=O)[nH]c(Nc2nc3ccccc3o2)n1 | 597 | -4.5% (inactive) | 5.2% (inactive) | 87.4% | -16% (inactive) | 95.2% | 0.0739 | -1.45 | -0.93 | -2.09% (inactive) | -0.469 (inactive) | -5.1e-05 (inactive) | 0.00519 (inactive) | inactive | 4.61% (inactive) | -29.5% (inactive) | -80.2% (inactive)
COc1ccccc1N=Cc1nc(-c2ccccc2)oc1OC(C)=O | 451 | -8.2% (inactive) | -25.8% (inactive) | 84.2% | -86.5% (inactive) | 132% | 0.537 | -1.18 | 0.127 | 13.2% (inactive) | -0.347 (inactive) | -5.8e-05 (inactive) | 0.00675 (inactive) | inactive | 23% (inactive) | 18.8% (inactive) | 40.5% (inactive)
O=C(OCCCN1CCCC1)C1(c2ccccc2)CCCC1 | 621 | 2.6% (inactive) | -0.8% (inactive) | 80.3% | 39.9% (inactive) | 126% | -0.268 | -0.108 | -0.136 | 1.04% (inactive) | -0.456 (inactive) | -5.5e-05 (inactive) | 0.00493 (inactive) | inactive | 91.8% (active) | -13.4% (inactive) | -17.4% (inactive)
O=C(C1CC1(c1ccccc1)c1ccccc1)N1CCOCC1 (stereo not drawn) | 402 | -6.3% (inactive) | 13.6% (inactive) | 80.6% | -60.9% (inactive) | 150% | 0.0865 | -1.65 | -0.311 | -0.584% (inactive) | -0.416 (inactive) | -6.1e-05 (inactive) | 0.00482 (inactive) | inactive | 35% (inactive) | 18.5% (inactive) | 22.6% (inactive)
CN(CC(O)COc1ccc(OCC(O)CN(C)C2CCCCC2)cc1)C1CCCCC1 (stereo not drawn) | 605 | -1.3% (inactive) | -434% (inactive) | 67% | -149% (inactive) | 120% | -0.395 | 0.402 | 1.26 | 11.3% (inactive) | -0.384 (inactive) | -3e-05 (inactive) | 0.00666 (inactive) | inactive | 3.04% (inactive) | -47.8% (inactive) | 52.7% (active)
CCOC(=O)CNC(=O)Nc1ccccc1C(=O)OC | 676 | -2.9% (inactive) | -5.8% (inactive) | 83.8% | 15.4% (inactive) | 119% | 0.104 | 0.241 | -0.382 | -7.67% (inactive) | -0.507 (inactive) | -0.000189 (active) | 0.00626 (inactive) | inactive | -5.32% (inactive) | 10.2% (inactive) | 18.3% (inactive)
Cc1ccc(C(=O)/C=C/Nc2cccc(O)c2)cc1 | 368 | -4.7% (inactive) | -12% (inactive) | 106% | -0.2% (inactive) | 115% | -0.411 | -0.594 | 0.929 | -8.59% (inactive) | -0.467 (inactive) | -0.000129 (inactive) | 0.00389 (inactive) | inactive | 37.3% (inactive) | 5.62% (inactive) | -32.3% (inactive)
CCOC(=O)c1ccc(N=Cc2nc(-c3ccccc3)oc2OC(C)=O)cc1 | 794 | -6.6% (inactive) | -2.7% (inactive) | 98.2% | -0.4% (inactive) | 120% | 0.0584 | 0.0892 | -0.36 | 11.3% (inactive) | -0.395 (inactive) | -5.5e-05 (inactive) | 0.00761 (inactive) | inactive; toxic | 23.8% (inactive) | 4.63% (inactive) | 11.1% (inactive)
